Our source for the log2 fold change growth values is PubChem BioAssay AID1259336 (Sattelle Laboratory, UCL Respiratory, Division of Medicine, …, 2017).

The assay in a line: anthelmintic activity against nematode growth – whole organism, log2 fold change (AID 1259336).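 Note: growth scored by imaging after five days at 20 °C.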 To be noted: C. elegans growth, anthelmintic screen; stronger effect = lower value.

Values without a mark were called inactive. Calls of active or inactive are those of the source. Cut-off read from the data, not from the text of the source: active = log2 fold change growth below about -1.8; inactive = the rest.

On to `FC(F)(F)c1cnc(Sc2nnc(-c3ccncc3)o2)c(Cl)c1`, for which the log2 fold change growth was -0.0782.

For the molecule `C[C@H](Oc1ccccc1)C(=O)Nc1nc(-c2ccccn2)cs1`, the log2 fold change growth is -0.519.

`CNC(=O)[C@@H]1Cc2c([nH]c3cc(Cl)ccc23)C2(CCN(CCc3ccccc3)CC2)N1`: the log2 fold change growth is 0.551.

Turning to `Cc1cc(Nc2ccncc2)n2nc(C)c(-c3ccccc3Cl)c2n1`, the log2 fold change growth is -0.496.

As to `CCc1ccccc1-n1c(C)cn2c3c(=O)n([C@H](C(=O)OC)C(C)C)c(=O)n(C)c3nc12`, the log2 fold change growth was 0.456.

For the molecule `FC(F)(F)c1ccc(N(c2cccnc2)C2CCN(c3ccc(C(F)(F)F)cn3)CC2)cc1`, the log2 fold change growth was -0.44.

As to `COc1ccc(-c2nn(C(C)C)c3ncnc(N)c23)cc1OC`, the log2 fold change growth is 0.278.

For `CC1=NN(c2nc3ccccc3s2)C(=O)[C@H]1Cc1cccc2ccccc12`, the log2 fold change growth was -0.647.

In the case of `CC(C)(C)OC(=O)N1CCC(Cn2nc(-c3cnc4ccccc4c3)c3c(N)ncnc32)CC1`, the log2 fold change growth was -0.248.

With `Cc1[nH]n2c(=O)c3c(nc2c1-c1ccc(F)cc1)CCCC3`, the log2 fold change growth was -0.19.

For the molecule `Cc1nnc(NC(=O)c2cn(-c3ccccc3)nc2-c2ccccc2C)o1`, the log2 fold change growth was -0.302.

As to `O=C(Nc1n[nH]c(=S)s1)c1cc(Br)ccc1Cl`, the log2 fold change growth is 0.172.

For the molecule `Nc1ncnc2n[nH]c(Cc3cccc4ccccc34)c12`, the log2 fold change growth is 0.242.

Turning to `Cc1ccc(S(=O)(=O)Nc2ccc(CN3CCN(C(=O)c4cccc(C#N)c4)CC3)cc2)cc1`, the log2 fold change growth was 0.152.

Turning to `CS(=O)(=O)c1cccc(-c2cnc3[nH]cc(-c4ccc(CCC(=O)O)cc4)c3c2)c1`, the log2 fold change growth was 0.172.

As to `C[C@@H](C(=O)N1CCCC1)N1CCN(S(=O)(=O)c2ccc(C(C)(C)C)cc2)CC1`, the log2 fold change growth was 0.667.

`O=C(Nc1ccc(F)c(-c2nc3ncc(-c4ccccc4)cc3[nH]2)c1)N1CCCC1`: the log2 fold change growth was -5.81 (active).

Take `COc1ccc(C2=NN(C3CCCCCC3)C(=O)[C@@H]3CC=CC[C@H]23)cc1OCCCCOc1ccc(-c2nn[nH]n2)cc1`: the log2 fold change growth is -0.0946.

Take `Cc1cccnc1NC(=O)c1cccc(OCc2c(C)noc2C)c1`: the log2 fold change growth is 0.0511.

For `Cc1cc(NC(=O)c2ccc(S(=O)(=O)N(Cc3ccccc3)C(C)C)cc2)no1`, the log2 fold change growth is -0.0868.

Turning to `COC(=O)c1c(NC(=O)c2c(F)c(F)c(F)c(F)c2F)sc2c1CCCCC2`, the log2 fold change growth is 0.243.

Regarding `O=C(Nc1ccccc1-c1nc2c(C(=O)O)cccc2o1)c1ccccc1`, the log2 fold change growth was -0.0236.
